How the values were obtained:
Assay in all cases: DAPPL (digital affinity profiling via proximity ligation, sequencing); 10 mM Tris-HCl pH 7.5, 50 mM NaCl, 1 mM DTT, 4% glycerol, room temperature, 30 min; GST-TFs on glutathione beads, 16-mer random dsDNA library, 0.1% formaldehyde crosslink after washing; high values mean tight binding
FEV = target: T1, FEV (Homo sapiens, UniProt Q99581 1-238); conditions: protein: recombinant; tags: N-terminal GST; dsDNA, one strand shown
T1 sequence: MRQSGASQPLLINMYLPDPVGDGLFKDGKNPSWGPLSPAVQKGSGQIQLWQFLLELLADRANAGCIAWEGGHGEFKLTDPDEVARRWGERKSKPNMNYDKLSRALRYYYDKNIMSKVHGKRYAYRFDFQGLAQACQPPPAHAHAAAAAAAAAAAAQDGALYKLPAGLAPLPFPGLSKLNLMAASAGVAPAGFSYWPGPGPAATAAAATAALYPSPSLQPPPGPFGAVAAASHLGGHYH
Summary of the method: (§1)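 Sequencing on an Illumina NextSeq500 followed washing, crosslinking with 0.1% formaldehyde, proximity ligation (BsaI/T4 ligase, 1 h, 37 °C) and PCR amplification of pools that had been incubated for 30 min at room temperature with 200 nmole of a random double-stranded 16-mer DNA library in Tris/NaCl/DTT/glycerol buffer. Each pool held DNA-barcoded human transcription factors, expressed in yeast as GST fusions and captured on glutathione beads, plus a tag-only sample. Binding signal is a hexamer's read frequency for a factor divided by its frequency in the tag-only sample.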

ETV5 = ETV5 (Homo sapiens, UniProt P41161 1-510); conditions: protein: recombinant; tags: N-terminal GST; dsDNA, one strand shown
Chain of ETV5 (P41161 whole entry): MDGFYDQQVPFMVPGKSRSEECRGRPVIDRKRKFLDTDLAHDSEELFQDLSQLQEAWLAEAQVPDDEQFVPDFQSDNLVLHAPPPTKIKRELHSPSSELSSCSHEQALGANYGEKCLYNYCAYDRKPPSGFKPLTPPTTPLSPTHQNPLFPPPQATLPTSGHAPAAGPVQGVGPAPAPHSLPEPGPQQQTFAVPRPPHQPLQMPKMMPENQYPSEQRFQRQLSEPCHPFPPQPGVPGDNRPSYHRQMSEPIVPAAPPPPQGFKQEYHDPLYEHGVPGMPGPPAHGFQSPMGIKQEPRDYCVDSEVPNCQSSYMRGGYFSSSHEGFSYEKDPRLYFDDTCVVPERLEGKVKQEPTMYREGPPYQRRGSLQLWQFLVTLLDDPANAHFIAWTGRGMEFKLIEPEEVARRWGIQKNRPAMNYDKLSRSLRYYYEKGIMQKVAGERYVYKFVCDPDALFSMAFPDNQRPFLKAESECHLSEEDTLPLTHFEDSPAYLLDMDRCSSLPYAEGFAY
Summary of the method: as §1

HSF1 = HSF1 (Homo sapiens, UniProt Q00613 1-529); conditions: protein: recombinant; tags: N-terminal GST; chain copies: 3; dsDNA, one strand shown
Chain of HSF1 (Q00613 whole entry): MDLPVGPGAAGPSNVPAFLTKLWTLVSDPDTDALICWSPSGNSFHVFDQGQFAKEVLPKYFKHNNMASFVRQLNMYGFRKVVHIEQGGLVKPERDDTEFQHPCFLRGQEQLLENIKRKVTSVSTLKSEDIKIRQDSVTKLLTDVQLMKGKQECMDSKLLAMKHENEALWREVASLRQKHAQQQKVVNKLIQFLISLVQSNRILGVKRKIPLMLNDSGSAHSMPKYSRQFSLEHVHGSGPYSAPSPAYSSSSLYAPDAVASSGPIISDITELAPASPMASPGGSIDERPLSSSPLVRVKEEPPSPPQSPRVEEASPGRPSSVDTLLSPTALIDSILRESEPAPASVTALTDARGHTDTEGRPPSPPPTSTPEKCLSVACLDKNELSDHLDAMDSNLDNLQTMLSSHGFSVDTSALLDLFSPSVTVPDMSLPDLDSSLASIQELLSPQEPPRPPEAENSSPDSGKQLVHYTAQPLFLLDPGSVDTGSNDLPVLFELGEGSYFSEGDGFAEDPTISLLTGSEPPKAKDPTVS
Summary of the method: as §1

SPIC = target: T2, SPIC (Homo sapiens, UniProt Q8N5J4 1-248); conditions: protein: recombinant; tags: N-terminal GST; dsDNA, one strand shown
T2 sequence: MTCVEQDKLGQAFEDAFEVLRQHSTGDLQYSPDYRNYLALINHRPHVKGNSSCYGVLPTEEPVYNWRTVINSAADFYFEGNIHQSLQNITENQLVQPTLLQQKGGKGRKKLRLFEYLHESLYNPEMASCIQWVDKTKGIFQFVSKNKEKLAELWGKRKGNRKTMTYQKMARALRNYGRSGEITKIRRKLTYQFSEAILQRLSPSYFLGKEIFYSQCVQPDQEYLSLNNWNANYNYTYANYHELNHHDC
Summary of the method: as §1

ELF4 = ELF4 (Homo sapiens, UniProt Q99607 1-663); conditions: protein: recombinant; tags: N-terminal GST; dsDNA, one strand shown
Chain of ELF4 (Q99607 whole entry): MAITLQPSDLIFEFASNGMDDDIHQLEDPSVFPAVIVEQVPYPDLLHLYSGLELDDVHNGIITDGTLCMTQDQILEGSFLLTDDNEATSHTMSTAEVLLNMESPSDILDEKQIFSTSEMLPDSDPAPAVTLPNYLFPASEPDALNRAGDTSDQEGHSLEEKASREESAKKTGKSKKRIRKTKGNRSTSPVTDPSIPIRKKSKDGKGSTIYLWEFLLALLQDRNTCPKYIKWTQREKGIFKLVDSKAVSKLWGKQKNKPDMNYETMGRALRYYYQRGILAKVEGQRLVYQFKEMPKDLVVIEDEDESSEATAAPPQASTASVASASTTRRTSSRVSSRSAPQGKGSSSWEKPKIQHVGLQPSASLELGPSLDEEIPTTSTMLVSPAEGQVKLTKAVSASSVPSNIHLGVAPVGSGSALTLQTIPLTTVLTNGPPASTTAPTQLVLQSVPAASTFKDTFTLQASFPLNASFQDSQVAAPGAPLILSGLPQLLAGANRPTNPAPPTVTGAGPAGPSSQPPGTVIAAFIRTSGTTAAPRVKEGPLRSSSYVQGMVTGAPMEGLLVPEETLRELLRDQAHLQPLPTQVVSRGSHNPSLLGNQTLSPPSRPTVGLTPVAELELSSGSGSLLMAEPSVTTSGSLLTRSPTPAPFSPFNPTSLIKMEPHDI
Summary of the method: as §1

ELK4 = target: T3, ELK4 (Homo sapiens, UniProt P28324-2 1-405); conditions: protein: recombinant; tags: N-terminal GST; dsDNA, one strand shown
T3 sequence: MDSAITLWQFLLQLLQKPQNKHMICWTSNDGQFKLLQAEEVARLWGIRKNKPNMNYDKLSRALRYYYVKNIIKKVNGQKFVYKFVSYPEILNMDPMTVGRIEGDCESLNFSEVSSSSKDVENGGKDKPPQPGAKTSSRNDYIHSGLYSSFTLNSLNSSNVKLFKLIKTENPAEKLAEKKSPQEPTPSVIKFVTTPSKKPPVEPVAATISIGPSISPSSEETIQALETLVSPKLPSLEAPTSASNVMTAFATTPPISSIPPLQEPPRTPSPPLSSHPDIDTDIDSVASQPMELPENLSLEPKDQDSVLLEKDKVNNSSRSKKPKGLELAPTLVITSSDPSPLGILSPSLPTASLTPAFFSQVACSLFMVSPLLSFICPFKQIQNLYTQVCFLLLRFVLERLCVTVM
Summary of the method: as §1

ETV2 = target: T4, ETV2 (Homo sapiens, UniProt O00321 1-342); conditions: protein: recombinant; tags: N-terminal GST; dsDNA, one strand shown
T4 sequence: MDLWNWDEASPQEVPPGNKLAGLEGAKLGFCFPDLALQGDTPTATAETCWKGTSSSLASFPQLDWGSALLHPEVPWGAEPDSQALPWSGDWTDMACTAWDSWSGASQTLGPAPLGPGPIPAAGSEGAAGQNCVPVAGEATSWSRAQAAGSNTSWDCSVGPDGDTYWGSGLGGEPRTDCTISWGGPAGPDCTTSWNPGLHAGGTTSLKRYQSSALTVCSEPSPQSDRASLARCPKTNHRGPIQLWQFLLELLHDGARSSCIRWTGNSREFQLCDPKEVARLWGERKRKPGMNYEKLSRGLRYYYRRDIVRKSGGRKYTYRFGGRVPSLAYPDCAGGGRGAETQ
Summary of the method: as §1

ELF3 = target: T5, ELF3 (Homo sapiens, UniProt P78545 1-371); conditions: protein: recombinant; tags: N-terminal GST; dsDNA, one strand shown
T5 sequence: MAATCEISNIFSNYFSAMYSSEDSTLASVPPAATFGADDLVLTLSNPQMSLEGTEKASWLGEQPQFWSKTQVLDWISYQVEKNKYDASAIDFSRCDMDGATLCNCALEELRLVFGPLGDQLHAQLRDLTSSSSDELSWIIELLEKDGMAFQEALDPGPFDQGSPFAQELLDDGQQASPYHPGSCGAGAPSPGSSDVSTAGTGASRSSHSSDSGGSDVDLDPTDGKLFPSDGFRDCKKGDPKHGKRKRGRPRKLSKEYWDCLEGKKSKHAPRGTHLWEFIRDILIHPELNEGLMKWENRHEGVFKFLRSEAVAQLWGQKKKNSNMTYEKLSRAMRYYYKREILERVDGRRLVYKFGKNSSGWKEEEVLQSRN
Summary of the method: as §1

CRX = CRX (Homo sapiens, UniProt O43186 1-299); conditions: protein: recombinant; tags: N-terminal GST; dsDNA, one strand shown
Chain of CRX (O43186 whole entry): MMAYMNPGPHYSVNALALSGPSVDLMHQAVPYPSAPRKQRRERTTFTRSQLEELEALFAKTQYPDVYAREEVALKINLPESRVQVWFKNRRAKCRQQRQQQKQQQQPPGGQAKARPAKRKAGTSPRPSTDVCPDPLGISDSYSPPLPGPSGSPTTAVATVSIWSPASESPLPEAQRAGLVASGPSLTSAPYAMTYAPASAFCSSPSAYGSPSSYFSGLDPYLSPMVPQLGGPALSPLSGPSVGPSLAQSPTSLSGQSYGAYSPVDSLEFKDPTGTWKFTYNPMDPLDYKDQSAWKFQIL
Summary of the method: as §1

ETV1 = ETV1 (Homo sapiens, UniProt P50549 1-477); conditions: protein: recombinant; tags: N-terminal GST; dsDNA, one strand shown
Chain of ETV1 (P50549 whole entry): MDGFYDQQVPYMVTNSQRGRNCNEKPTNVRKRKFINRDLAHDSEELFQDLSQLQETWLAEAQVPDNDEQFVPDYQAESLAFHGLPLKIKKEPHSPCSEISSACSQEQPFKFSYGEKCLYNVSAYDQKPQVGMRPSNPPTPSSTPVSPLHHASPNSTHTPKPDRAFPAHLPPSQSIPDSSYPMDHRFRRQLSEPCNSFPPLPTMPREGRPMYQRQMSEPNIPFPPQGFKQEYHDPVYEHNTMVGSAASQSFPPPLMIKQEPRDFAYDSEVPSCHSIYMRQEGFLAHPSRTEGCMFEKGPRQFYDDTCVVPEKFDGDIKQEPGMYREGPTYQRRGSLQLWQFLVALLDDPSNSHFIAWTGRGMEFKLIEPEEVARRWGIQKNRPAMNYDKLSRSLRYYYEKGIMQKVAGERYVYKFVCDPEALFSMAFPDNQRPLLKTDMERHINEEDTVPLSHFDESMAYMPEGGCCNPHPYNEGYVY
Summary of the method: as §1

ERF = target: T6, ERF (Homo sapiens, UniProt P50548 1-548); conditions: protein: recombinant; tags: N-terminal GST; dsDNA, one strand shown
T6 sequence: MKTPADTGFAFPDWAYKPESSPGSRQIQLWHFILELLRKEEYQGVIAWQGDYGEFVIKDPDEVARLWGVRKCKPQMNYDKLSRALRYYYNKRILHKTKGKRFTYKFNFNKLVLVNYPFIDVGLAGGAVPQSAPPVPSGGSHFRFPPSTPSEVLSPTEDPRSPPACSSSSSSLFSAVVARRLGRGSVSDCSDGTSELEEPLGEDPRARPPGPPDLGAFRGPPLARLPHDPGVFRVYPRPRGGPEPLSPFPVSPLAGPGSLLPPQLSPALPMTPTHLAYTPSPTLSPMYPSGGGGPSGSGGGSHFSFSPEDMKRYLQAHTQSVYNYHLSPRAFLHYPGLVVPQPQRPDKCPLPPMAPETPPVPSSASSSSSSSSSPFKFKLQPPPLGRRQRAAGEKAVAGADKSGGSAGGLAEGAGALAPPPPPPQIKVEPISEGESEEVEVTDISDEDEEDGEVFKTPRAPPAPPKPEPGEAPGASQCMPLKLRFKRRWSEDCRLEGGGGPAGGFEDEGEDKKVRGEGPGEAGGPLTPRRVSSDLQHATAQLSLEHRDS
Summary of the method: as §1

ETV3L = target: T7, ETV3L (Homo sapiens, UniProt Q6ZN32 1-361); conditions: protein: recombinant; tags: N-terminal GST; dsDNA, one strand shown
T7 sequence: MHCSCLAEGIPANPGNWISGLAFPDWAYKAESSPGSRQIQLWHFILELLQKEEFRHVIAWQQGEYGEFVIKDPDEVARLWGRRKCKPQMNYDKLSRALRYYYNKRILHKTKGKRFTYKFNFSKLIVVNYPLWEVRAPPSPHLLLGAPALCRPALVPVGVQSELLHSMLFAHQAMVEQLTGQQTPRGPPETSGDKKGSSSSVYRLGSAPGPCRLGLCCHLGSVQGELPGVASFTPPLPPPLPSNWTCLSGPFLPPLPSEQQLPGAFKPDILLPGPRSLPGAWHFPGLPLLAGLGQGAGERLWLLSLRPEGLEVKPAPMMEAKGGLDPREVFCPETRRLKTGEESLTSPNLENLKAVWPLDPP
Summary of the method: as §1

ETS2 = target: T8, ETS2 (Homo sapiens, UniProt P15036 1-469); conditions: protein: recombinant; tags: N-terminal GST; dsDNA, one strand shown
T8 sequence: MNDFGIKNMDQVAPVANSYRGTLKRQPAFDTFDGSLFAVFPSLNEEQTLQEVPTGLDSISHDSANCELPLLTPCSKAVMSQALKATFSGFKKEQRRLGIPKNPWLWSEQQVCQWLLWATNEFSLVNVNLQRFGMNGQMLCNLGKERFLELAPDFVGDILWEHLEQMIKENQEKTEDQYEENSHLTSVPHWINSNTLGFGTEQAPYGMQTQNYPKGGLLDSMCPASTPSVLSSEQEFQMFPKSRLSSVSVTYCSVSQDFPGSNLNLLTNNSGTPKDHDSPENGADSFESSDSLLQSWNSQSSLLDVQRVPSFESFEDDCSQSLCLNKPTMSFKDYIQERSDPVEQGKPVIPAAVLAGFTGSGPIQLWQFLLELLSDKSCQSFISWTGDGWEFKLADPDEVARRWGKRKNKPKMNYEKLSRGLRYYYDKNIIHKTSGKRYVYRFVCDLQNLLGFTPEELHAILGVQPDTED
Summary of the method: as §1

SPDEF = target: T9, SPDEF (Homo sapiens, UniProt O95238 1-335); conditions: protein: recombinant; tags: N-terminal GST; dsDNA, one strand shown
T9 sequence: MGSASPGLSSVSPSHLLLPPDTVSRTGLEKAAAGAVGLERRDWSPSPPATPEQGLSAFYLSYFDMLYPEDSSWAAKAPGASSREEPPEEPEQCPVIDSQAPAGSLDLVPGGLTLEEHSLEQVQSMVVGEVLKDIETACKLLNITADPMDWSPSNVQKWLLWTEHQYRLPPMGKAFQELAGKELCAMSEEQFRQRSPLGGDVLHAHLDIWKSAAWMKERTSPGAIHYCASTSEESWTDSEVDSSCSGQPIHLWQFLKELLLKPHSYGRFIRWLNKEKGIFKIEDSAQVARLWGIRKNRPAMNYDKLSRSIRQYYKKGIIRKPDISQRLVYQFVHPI
Summary of the method: as §1

ETV7 = target: T10, ETV7 (Homo sapiens, UniProt Q9Y603 1-341); conditions: protein: recombinant; tags: N-terminal GST; dsDNA, one strand shown
T10 sequence: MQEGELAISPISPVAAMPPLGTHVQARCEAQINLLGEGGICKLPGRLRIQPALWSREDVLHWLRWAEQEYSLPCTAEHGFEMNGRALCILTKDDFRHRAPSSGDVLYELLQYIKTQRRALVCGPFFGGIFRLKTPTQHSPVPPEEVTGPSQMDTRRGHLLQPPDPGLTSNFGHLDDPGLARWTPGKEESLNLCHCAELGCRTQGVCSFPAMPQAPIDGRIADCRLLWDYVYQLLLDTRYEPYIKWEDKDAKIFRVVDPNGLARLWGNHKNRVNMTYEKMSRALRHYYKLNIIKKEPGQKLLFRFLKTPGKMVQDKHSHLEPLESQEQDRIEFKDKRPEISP
Summary of the method: as §1

ELF5 = target: T11, ELF5 (Homo sapiens, UniProt Q9UKW6-2 1-255); conditions: protein: recombinant; tags: N-terminal GST; dsDNA, one strand shown
T11 sequence: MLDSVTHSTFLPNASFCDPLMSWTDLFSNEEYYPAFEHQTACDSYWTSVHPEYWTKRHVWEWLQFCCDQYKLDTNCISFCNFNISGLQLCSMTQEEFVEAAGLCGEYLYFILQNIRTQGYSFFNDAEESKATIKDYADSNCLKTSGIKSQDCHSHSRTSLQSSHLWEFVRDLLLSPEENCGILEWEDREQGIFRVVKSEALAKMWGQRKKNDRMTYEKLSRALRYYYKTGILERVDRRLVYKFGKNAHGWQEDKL
Summary of the method: as §1

ETV3 = target: T12, ETV3 (Homo sapiens, UniProt P41162-2 1-143); conditions: protein: recombinant; tags: N-terminal GST; dsDNA, one strand shown
T12 sequence: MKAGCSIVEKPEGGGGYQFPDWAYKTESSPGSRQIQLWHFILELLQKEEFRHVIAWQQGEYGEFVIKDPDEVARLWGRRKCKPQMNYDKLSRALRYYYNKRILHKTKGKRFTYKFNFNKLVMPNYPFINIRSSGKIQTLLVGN
Summary of the method: as §1

ETV6 = ETV6 (Homo sapiens, UniProt P41212 1-452); conditions: protein: recombinant; tags: N-terminal GST; dsDNA, one strand shown
Chain of ETV6 (P41212 whole entry): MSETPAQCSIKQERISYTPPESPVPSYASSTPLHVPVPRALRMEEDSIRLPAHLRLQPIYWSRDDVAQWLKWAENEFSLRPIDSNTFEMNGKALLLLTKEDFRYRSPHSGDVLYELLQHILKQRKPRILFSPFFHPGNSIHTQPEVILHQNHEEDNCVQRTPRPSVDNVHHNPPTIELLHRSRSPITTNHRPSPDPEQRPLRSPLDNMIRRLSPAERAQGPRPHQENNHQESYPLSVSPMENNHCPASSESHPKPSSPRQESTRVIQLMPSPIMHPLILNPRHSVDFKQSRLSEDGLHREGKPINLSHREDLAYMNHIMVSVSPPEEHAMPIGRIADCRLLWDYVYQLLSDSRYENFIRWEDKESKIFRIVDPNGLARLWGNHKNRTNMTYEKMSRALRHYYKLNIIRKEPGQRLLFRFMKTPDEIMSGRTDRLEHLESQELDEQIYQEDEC
Summary of the method: as §1

Sequence	binding signal (FEV)	binding signal (ETV5)	binding signal (HSF1)	binding signal (SPIC)	binding signal (ELF4)	binding signal (ELK4)	binding signal (ETV2)	binding signal (ELF3)	binding signal (CRX)	binding signal (ETV1)	binding signal (ERF)	binding signal (ETV3L)	binding signal (ETS2)	binding signal (SPDEF)	binding signal (ETV7)	binding signal (ELF5)	binding signal (ETV3)	binding signal (ETV6)
TCATTA	1.11 fold enrichment (6-mer frequency, TF over GST control)	1.11 fold enrichment (6-mer frequency, TF over GST control)	1.18 fold enrichment (6-mer frequency, TF over GST control)	1.24 fold enrichment (6-mer frequency, TF over GST control)	1.15 fold enrichment (6-mer frequency, TF over GST control)	1.16 fold enrichment (6-mer frequency, TF over GST control)	1.08 fold enrichment (6-mer frequency, TF over GST control)	1.07 fold enrichment (6-mer frequency, TF over GST control)	1.62 fold enrichment (6-mer frequency, TF over GST control)	1.08 fold enrichment (6-mer frequency, TF over GST control)	1.19 fold enrichment (6-mer frequency, TF over GST control)	1.08 fold enrichment (6-mer frequency, TF over GST control)	1.1 fold enrichment (6-mer frequency, TF over GST control)	1.06 fold enrichment (6-mer frequency, TF over GST control)	1.16 fold enrichment (6-mer frequency, TF over GST control)	1.09 fold enrichment (6-mer frequency, TF over GST control)	1.12 fold enrichment (6-mer frequency, TF over GST control)	1.06 fold enrichment (6-mer frequency, TF over GST control)
TCCGGA	3.95 fold enrichment (6-mer frequency, TF over GST control)	2.83 fold enrichment (6-mer frequency, TF over GST control)	1.58 fold enrichment (6-mer frequency, TF over GST control)	2.3 fold enrichment (6-mer frequency, TF over GST control)	2.27 fold enrichment (6-mer frequency, TF over GST control)	1.94 fold enrichment (6-mer frequency, TF over GST control)	2.27 fold enrichment (6-mer frequency, TF over GST control)	2.23 fold enrichment (6-mer frequency, TF over GST control)	1.14 fold enrichment (6-mer frequency, TF over GST control)	2.75 fold enrichment (6-mer frequency, TF over GST control)	2.04 fold enrichment (6-mer frequency, TF over GST control)	2.42 fold enrichment (6-mer frequency, TF over GST control)	2.66 fold enrichment (6-mer frequency, TF over GST control)	3.16 fold enrichment (6-mer frequency, TF over GST control)	2.24 fold enrichment (6-mer frequency, TF over GST control)	3.19 fold enrichment (6-mer frequency, TF over GST control)	2.84 fold enrichment (6-mer frequency, TF over GST control)	2.7 fold enrichment (6-mer frequency, TF over GST control)
